An excerpt weighted towards active compounds, which were near 17% of everything screened.
TGFb SMAD3 inh – qHTS for Inhibitors of TGF-b. HepG2 CAGA-GFP TGF-b/SMAD3 reporter, GFP fluorescence, 18 h; TGF-beta stimulated, 500 pg/mL final. Potency, µM (titrated, usually from 46.1 µM), usual class: inhibitors. hit rate 1.2% among 410,000; also: nearly all actives have a fitted effect of over 65% in size
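First, reporter cells (HEPG2 CAGA-GFP) rested 2 h at 37 degrees C. Next, compounds were pinned in and TGF-beta added to 500 pg/mL final. After 18 h, GFP was imaged per cell and summed per well.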
HT1080 IDH1KD tx – qHTS for induction of synthetic lethality in tumor cells producing 2HG: qHTS for the HT-1080-IDH1KD cell line; hit rate 2% among 360,000; HT-1080 IDH1 knockdown viability, ATP luminescence, 48 h; Potency, µM (titrated, usually from 46.1 µM), most hits filed as cytotoxic
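Viability of IDH1-knockdown HT-1080 fibrosarcoma cells was assessed by CellTiter-Glo after 48 h at 37 °C with titrated compound; concentration-effect curves were classified by fit quality and response size.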
HepG2 viability – qHTS for Inhibitors of TGF-b: Cytotox Counterscreen | HepG2 CAGA-GFP viability, ATP luminescence, 18 h | Potency, µM (titrated, usually from 46.1 µM), hits mostly cytotoxic | hit rate 0.76% among 410,000 | AID 588856, 2011
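HepG2 CAGA-GFP cells (1000/well, DMEM with 1% FBS) received compound, then TGF-beta at 500 pg/mL final, and were incubated 18 hours at 37 degrees C. Viability was read by CellTiter-Glo luminescence. Media-only wells were set as complete cell-killing and DMSO as no toxicity.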
HT1080-NT tox – qHTS for induction of synthetic lethality in tumor cells producing 2HG: qHTS for the HT-1080-NT fibrosarcoma cell line; HT-1080-NT fibrosarcoma viability, CellTiter-Glo ATP luminescence, 48 h; Potency, µM (series often up to 46.1 µM), most hits filed as cytotoxic; hit rate 1.6% among 360,000; AID 686970, 2013;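 also: NT is the 2HG producing partner of a matched IDH1 knockdown line; nearly all actives have a fitted effect of over 55% in size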
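HT-1080-NT; 750 cells/well; 5% FBS RPMI; 48 h compound, 37 degrees C; CellTiter-Glo luminescence; curve fitting and curve-class assignment.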
TDP1 cell CPT – qHTS for Inhibitors of human tyrosyl-DNA phosphodiesterase 1 (TDP1): qHTS in cells in presence of CPT. Potency, µM (doses to about 46.2 µM), most hits filed as inhibitors. hit rate 12% among 420,000. chicken DT40 Tdp1-/-;hTDP1 cells + 20 nM CPT, ATP luminescence, 48 h; also: nearly all actives have a fitted effect of over 55% in size
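Chicken DT40 Tdp1-/- cells stably complemented with human TDP1 were seeded at 400 cells/well in medium containing 20 nM camptothecin, exposed to pin-transferred compounds, and grown at 37 °C for at least 48 hr. Viability was read as ATP luminescence.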
DT40 TDP1 no CPT – qHTS for Inhibitors of human tyrosyl-DNA phosphodiesterase 1 (TDP1): qHTS in cells in absence of CPT; DT40 Tdp1-/- hTDP1 cells, no CPT, ATP luminescence, 48 h; Potency, µM (series often up to 46.2 µM), usual class: inhibitors; hit rate 15% among 420,000; also: nearly all actives have a fitted effect of over 55% in size
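DT40 Tdp1-/-;hTDP1 cells, no CPT (DMSO vehicle only), 400 cells/well; compounds pin-transferred; ≥48 hr, 37 °C; CellTiter-Glo 30 min RT dark, luminescence read.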
Large screens that a line does not name were inactive. Calls follow the shape of the dose curve; as a rule, active = well fitted curve in the direction sought with a large enough effect; inconclusive = small, poorly fitted or top-dose-only effect, or another doubt; inactive = no such curve, though single readings can be large; an effect the other way counts as inactive or inconclusive.

COc1ccc(S(=O)(=O)N2CCN(C(=O)Nc3ccccc3OC)CC2)cc1	none
CC1CCCCN1C(=O)c1ccc(C(=O)c2ccccc2)cc1 (stereo not drawn)	TDP1 cell CPT inconclusive, DT40 TDP1 no CPT 15µM
O=C(NCC1CCCO1)c1ccc2c(c1)N(Cc1ccccc1)C(=O)CS2 (stereo not drawn)	none
CSc1ccc(-c2nnc(NC(=O)c3ccc4c(c3)OCCO4)o2)cc1	TGFb SMAD3 inh inconclusive, TDP1 cell CPT inconclusive, DT40 TDP1 no CPT inconclusive (no result: HT1080 IDH1KD tx, HT1080-NT tox)
N#C/C(=C/c1cccc(O)c1)C(=O)NCc1ccc(Cl)cc1	TGFb SMAD3 inh inconclusive, HT1080 IDH1KD tx inconclusive, HT1080-NT tox inconclusive, TDP1 cell CPT inconclusive, DT40 TDP1 no CPT 16.4µM
CCCCNC(=O)c1cccc2c(=O)c(C)c(-c3ccccc3)oc12	TDP1 cell CPT inconclusive, DT40 TDP1 no CPT inconclusive
Cc1ccc(NC(=O)c2ccc([N+](=O)[O-])o2)cc1C	TGFb SMAD3 inh inconclusive, HT1080 IDH1KD tx 13µM, HT1080-NT tox 26µM, TDP1 cell CPT 26µM, DT40 TDP1 no CPT 10µM
Cc1ccc(N2C(=O)N(CC(=O)Nc3ccc(F)c(F)c3)C(=O)C2C)cc1 (stereo not drawn)	TDP1 cell CPT inconclusive
CC(C)c1ccc(S(=O)(=O)/N=C2\C=C(NS(=O)(=O)c3ccccc3)C(=O)c3ccccc32)cc1	TGFb SMAD3 inh inconclusive, HT1080 IDH1KD tx inconclusive, TDP1 cell CPT inconclusive, DT40 TDP1 no CPT inconclusive
CC(CCc1ccccc1)NC(=O)C(C)OC(=O)c1ccco1 (stereo not drawn)	none
CN(C(=O)c1ccc(Oc2ccc([N+](=O)[O-])cc2)cc1)C1CCCCC1	TGFb SMAD3 inh inconclusive, HT1080-NT tox inconclusive, TDP1 cell CPT inconclusive, DT40 TDP1 no CPT 23µM
C[N+](C)(CC#Cc1ccccc1)CC(=O)c1ccc(Cl)cc1	HT1080 IDH1KD tx inconclusive, TDP1 cell CPT inconclusive, DT40 TDP1 no CPT inconclusive
CCCCN(CC)Cc1ccc(CNC(=S)Nc2c(C)cc(C)cc2C)o1	DT40 TDP1 no CPT inconclusive
CCCCCCCNC(=O)C1(CC2CC(c3cccc(Br)c3)=NO2)CCN(C(=O)C2CCCC2)CC1 (stereo not drawn)	TGFb SMAD3 inh inconclusive, TDP1 cell CPT 20.6µM, DT40 TDP1 no CPT inconclusive
C[N+](C)(C)CCC(=O)N1C/C(=C/c2ccccc2)C(=O)/C(=C\c2ccccc2)C1	TGFb SMAD3 inh 7.9µM, HT1080 IDH1KD tx 4.1µM, HT1080-NT tox inconclusive, TDP1 cell CPT 0.65µM, DT40 TDP1 no CPT 0.92µM
CNC(=S)NNC(=O)c1ccc2c(c1)OCO2	none
C/C(=N\NC(=S)Nc1cccc(C)c1)c1ccco1	TDP1 cell CPT inconclusive, DT40 TDP1 no CPT inconclusive
O=C(Nc1cc(Cl)cc(Cl)c1)c1ccc(F)c(S(=O)(=O)N2CCN(c3ccccc3F)CC2)c1	TDP1 cell CPT 5.8µM, DT40 TDP1 no CPT 7.3µM (no result: HT1080 IDH1KD tx, HT1080-NT tox)
CC(C)(C)SCCNS(=O)(=O)c1ccc(F)cc1	DT40 TDP1 no CPT inconclusive
Cc1ccc(C2CC(c3cccs3)=NN2C(=O)CSc2nc3ccccc3o2)cc1 (stereo not drawn)	TDP1 cell CPT 15µM, DT40 TDP1 no CPT inconclusive
CN(C(=O)c1cccc(NC(=O)Cc2ccc(NC(=O)C3CCCN(C(=O)C4CCC4)C3)cc2)c1)C1CCCCC1 (stereo not drawn)	TDP1 cell CPT 23µM, DT40 TDP1 no CPT inconclusive
CCC(C)(CC(=O)Nc1nccs1)c1ccccc1 (stereo not drawn)	DT40 TDP1 no CPT inconclusive
CCOC(=O)c1ccc(OCC2c3cc(OC)c(OC)cc3CCN2C(=O)Cc2ccc(F)cc2)cc1 (stereo not drawn)	TDP1 cell CPT 23.1µM, DT40 TDP1 no CPT 18.4µM (no result: HT1080 IDH1KD tx, HT1080-NT tox)
CC1CCCN(S(=O)(=O)c2ccc(NC(=O)c3nc(SC(C)C)ncc3Cl)cc2)C1 (stereo not drawn)	TDP1 cell CPT 8.2µM, DT40 TDP1 no CPT 13µM (no result: HT1080 IDH1KD tx, HT1080-NT tox)
COc1cc(S(=O)(=O)NC2CCCCC2)c(C)cc1C	none
CC(=O)N1CCC(N(C(=O)Nc2ccc(C)c(F)c2)C(C)C)CC1	none (no result: HT1080 IDH1KD tx, HT1080-NT tox)
CCn1c(CNC(=O)c2cccs2)n[nH]c1=S	none

Screens: PubChem BioAssay, National Center for Advancing Translational Sciences (NCATS)
